# Bioassay records deposited in PubChem BioAssay by National Center for Advancing Translational Sciences (NCATS).
# Only some compounds are listed: those with a hit (about 2.1% of all), similar ones and a draw of the others.
# TDP-43 yeast inh – inhibitors of TDP-43 toxicity in yeast; TDP-43 expressing yeast growth rescue, BacTiter-Glo, 24 h; 1.8% of 410,000 active; Potency, µM (titrated, usually from 46.1 µM), for inactives: at the top dose growth rescue (activation), hits mostly activators; also: % of control where 0% means no effect; nearly all actives have a fitted effect of over 50% in size
#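 Readout is BacTiter-Glo luminescence of cell growth, so inhibitors register as activators. TDP-43-expressing yeast at OD600=0.02 in galactose medium, after raffinose pregrowth to mid-log, were incubated with compound for 24 hr at 30 deg C.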
# FUS yeast rescue – FUS proteinopathy suppression in yeast; S. cerevisiae FUS-expressing, growth rescue, OD600, 24 h; Potency, µM (series often up to 76.6 µM), most hits filed as activators; 0.24% of 390,000 active; AID 1347120;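 also: plate controls were DMSO vehicle for no effect and reference control for full effect; nearly all actives have a fitted effect of over 55% in size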
#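 Read-out: OD at 600 nm after 24hr at 30C, reporting rescue of FUS-induced yeast toxicity. Cells at OD 0.005 in galactose (2%) minimal medium; compounds tested in a dilution series; CP55940 titration from 92uM final as control.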
# Abeta yeast res – A-beta toxicity reversal in yeast; Potency, µM (titrated, usually from 46.1 µM), hits mostly activators; AID 1347071; 0.063% of 410,000 active; yeast expressing A-beta42, growth rescue, OD600, 48 h; response scale: 0% DMSO, 100% iron-clioquinol control; also: nearly all actives have a fitted effect of over 55% in size
#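 Growth rescue measured by 600 nm absorbance after 48 h yeast culture at 30 C with compound. Values normalized between DMSO and an equimolar ferric chloride plus clioquinol control.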
# aSyn yeast inh – inhibitors of alpha-synuclein toxicity in yeast; 0.14% of 370,000 active; Potency, µM (highest dose often 46.1 µM), for inactives: top-dose growth rescue (activation), hits mostly activators; Yeast expressing alpha-synuclein, growth rescue, BacTiter-Glo, 24 h; also: % of control where 0% means no effect; nearly all actives have a fitted effect of over 65% in size
#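 Readout is rescue of growth in alpha-synuclein-expressing yeast, so inhibitors of toxicity appear as activators. Growth after 24 hr at 30 deg C in galactose medium is quantified by luminescence.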
# Starred values were filed as active, the others as inactive; i = inactive; ? = inconclusive; / = no result given. Calls follow the shape of the dose curve; as a rule, active = well fitted curve in the direction sought with a large enough effect; inconclusive = small, poorly fitted or top-dose-only effect, or another doubt; inactive = no such curve, though single readings can be large; an effect the other way counts as inactive or inconclusive. Potency is read from the fitted curve at half-maximal effect.
SMILES,TDP-43 yeast inh,FUS yeast rescue,Abeta yeast res,aSyn yeast inh
COc1ccccc1-c1nnc2sc(COc3ccc(F)cc3)nn12,11µM*,?,i,4%
COc1ccc(C)c(NC(=O)[C@@H]2CCCN2S(=O)(=O)c2cccc3cccnc23)c1,/,i,/,/
CC(=O)Nc1cc(C(=O)NCc2ccco2)ccc1Sc1ccc(F)cc1,-6%,i,i,-1%
Cc1ccc(S(=O)(=O)N(CC(=O)NC2CCC(C)CC2)c2cc(C)cc(C)c2)cc1 (configuration not stated),/,i,/,/
COc1ccc(CCNC(=O)c2ccc3c(c2)N(Cc2ccccc2F)C(=O)c2ccccc2S3(=O)=O)cc1OC,-19%,20µM*,i,/
CCOc1ccc(C(=O)Nc2ccc(N3CCCC3)cc2)cc1,-12%,35µM*,i,-10%
COc1cc2c(C(=O)N3CCN(c4ccc(C)cc4)C(C)C3)cn(CC(C)C)c(=O)c2cc1OC (configuration not stated),35µM*,?,i,/
Cc1ccc(-c2csc(-c3ccncc3)n2)cc1,?,i,i,9%
O=C(c1cccs1)N1CCc2c([nH]c3ccccc23)C1c1ccccn1 (configuration not stated),?,i,i,14%
Clc1cccc2sc(N3CCCC3)nc12,13µM*,i,i,2%
CC1=Nc2cc(C(=O)O)ccc2Sc2ccc(C)cc21,13µM*,i,i,29%
O=C(c1ccccc1)N1c2ncnn2C2(CCCCC2)[C@@H]2CCCC[C@@H]21,35µM*,i,i,/
Fc1cccc(CNC2CCC23CCC(c2ccccc2)CC3)c1 (configuration not stated),/,i,/,/
CCc1ccc2oc(-c3cc(N)ccc3Cl)nc2c1,18µM*,i,i,3%
COc1ccc(NS(=O)(=O)c2ccc(SC)cc2)cc1,12%,10µM*,i,-10%
COC(=O)N1C(=O)[C@@](c2ccccc2)(C2CCCCC2)N1C(=O)OC,18µM*,i,i,1%
CC(=O)Nc1ccc(Nc2ncnc3sc4c(c23)CCCC4)cc1,?,i,i,6%
CNC(=O)c1c(NC(=O)/C=C/c2ccccc2)sc2c1CCC2,18µM*,i,i,-30%
O=C(O)c1ccc(OS(=O)(=O)c2cccc(C(F)(F)F)c2)cc1,?,i,i,16%
O=C(NCc1cccc(Cl)c1)c1ccc2c(Cl)c3c(nc2c1)CCCC3,11µM*,i,i,/
O=C(Nc1ccc(F)cc1C(F)(F)F)C1CCN(c2ncccn2)CC1,?,i,i,/
Cc1cc(C)c(C)c(S(=O)(=O)ON2C(=O)c3ccccc3C2=O)c1C,5.6µM*,/,i,16%
CCc1ccc(NC(=O)CC2C(=O)N(c3cccc(OC)c3)C(=O)N2Cc2ccc(F)cc2)cc1 (configuration not stated),19%,i,i,/
CCN(CC)c1c([N+](=O)[O-])c(=O)n(C)c2ccccc12,-7%,i,i,18%
CSc1nnc(NC(=O)c2nc(S(=O)(=O)Cc3ccccc3F)ncc2Cl)s1,25%,i,i,14%
SMILES,TDP-43 yeast inh,FUS yeast rescue,Abeta yeast res,aSyn yeast inh
COc1ccccc1OCCN1CSC(=S)N(C)C1,20µM*,i,i,-67%
COc1cccc(Cn2cc(COC(=O)N(C)Cc3ccccc3)nn2)c1,/,i,/,/
COc1cccc(NC(=O)CSc2nnc(NC(=O)NC3CCCCC3)s2)c1,8%,i,i,/
O=C(Nc1ccccc1Cl)c1ccc(-c2ccccn2)s1,11µM*,i,i,-1%
N#Cc1ccc(C(=O)NC(=S)NC2CCCCC2)cc1,22µM*,i,?,-9%
Cc1nc2c3ccccc3n(Cc3ccccc3F)c2s1,0%,i,i,-9%
CC(=O)/C(=C\N(C)C)Sc1ccc(C)cc1,29%,i,i,24%
CCc1noc(C)c1C(=O)Nc1nc(-c2cccs2)cs1,13µM*,i,i,-10%
CCOC(=O)N/N=C1\CCc2ccccc21,-4%,i,i,-7%
COc1ccc(NC(=O)c2ccco2)cc1NC(=O)c1cccc(OC(C)C)c1,13µM*,i,i,1%
